The target of assay [1] is ATP-dependent 6-phosphofructokinase (Trypanosoma brucei brucei) (UniProt O15648). Put plainly: qHTS Assay to Find Inhibitors of T. brucei phosphofructokinase: hit validation (AID 492961).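 Also: luminescence reports ADP formed as PFK phosphorylates fructose-6-phosphate with ATP; % is scaled to controls: 0 for no effect and ±100 for the full control effect.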 In short, it runs like this:
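ADP-Glo luminescence read-out of ADP formed by 1.25 nM PFK from 0.1 mM ATP and 0.5 mM F6P (TEA pH 8.0, 45 min, RT). Compounds titrated; activity normalized to no-enzyme and full-enzyme controls.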
In general terms: Quantitative high-throughput screening tests each substance at several concentrations.

Assay [2] can be described thus: qHTS profiling for inhibitors of Plasmodium falciparum proliferation (AID 504749). Also: potency is read from the fitted curve at half-maximal effect.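 As to activity, negative = inhibition: 0% = DMSO vehicle and full inhibition = artemisinin control.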 As to all read-outs here: nearly all actives have a fitted effect of over 60% in size. The following applies: P. falciparum in erythrocytes, SYBR Green DNA, 72 h; for activity, negative = inhibition: at 28.7 µM (top of the series). In short, it runs like this: (§1)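 Three-day growth assay of blood-stage parasites in erythrocytes (0.3% parasitemia, 2.5% hematocrit) at 37 C, 5% CO2, quantified by SYBR Green DNA staining after overnight detergent lysis.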

The test system of a further assay is 3D7. The assay is described as above. As to conditions: P. falciparum in erythrocytes, SYBR Green DNA, 72 h; series mostly up to 28.7 µM. In short, it runs like this:
as §1

In another assay the test system is AA1029. The description is as above. The following applies: P. falciparum in erythrocytes, SYBR Green DNA, 72 h; series mostly up to 28.7 µM. Summed up: as §1
A further assay relates to AS120. The description is as above. As to conditions: P. falciparum in erythrocytes, SYBR Green DNA, 72 h; series mostly up to 28.7 µM. In short, it runs like this: as §1
The next assay relates to ATS189. The description is as above. As to conditions: P. falciparum in erythrocytes, SYBR Green DNA, 72 h; series mostly up to 28.7 µM. In short, it runs like this:
as §1

The subject of a further assay is C2A. Described as above. As to conditions: P. falciparum in erythrocytes, SYBR Green DNA, 72 h; series mostly up to 28.7 µM. Summed up:
as §1

In the next assay the test system is CP185. The assay is described as above. As to conditions: P. falciparum in erythrocytes, SYBR Green DNA, 72 h; series mostly up to 28.7 µM. Summed up: as §1
Another assay deals with CP191. Described as above. As to conditions: P. falciparum in erythrocytes, SYBR Green DNA, 72 h; series mostly up to 28.7 µM. Summed up: as §1
The next assay relates to CP192. The description is as above. As to conditions: P. falciparum in erythrocytes, SYBR Green DNA, 72 h; series mostly up to 28.7 µM. Summed up: as §1
The test system of a further assay is CP194. The assay is described as above. The following applies: P. falciparum in erythrocytes, SYBR Green DNA, 72 h; series mostly up to 28.7 µM. In short, it runs like this: as §1
Another assay concerns CP211. Described as above. The following applies: P. falciparum in erythrocytes, SYBR Green DNA, 72 h; series mostly up to 28.7 µM. Summed up:
as §1

Another assay has as its system CP217. Described as above. As to conditions: P. falciparum in erythrocytes, SYBR Green DNA, 72 h; series mostly up to 28.7 µM. In short, it runs like this:
as §1

In the next assay the test system is CP237. Described as above. The following applies: P. falciparum in erythrocytes, SYBR Green DNA, 72 h; series mostly up to 28.7 µM. In short, it runs like this: as §1
In a further assay the test system is CP238. The description is as above. As to conditions: P. falciparum in erythrocytes, SYBR Green DNA, 72 h; series mostly up to 28.7 µM. Summed up: as §1
For another assay, the system named is CP247. The assay is described as above. As to conditions: P. falciparum in erythrocytes, SYBR Green DNA, 72 h; series mostly up to 28.7 µM. Summed up:
as §1

A further assay relates to CP252. The description is as above. The following applies: P. falciparum in erythrocytes, SYBR Green DNA, 72 h; series mostly up to 28.7 µM. In short, it runs like this:
as §1

The subject of another assay is CP286. The description is as above. The following applies: P. falciparum in erythrocytes, SYBR Green DNA, 72 h; series mostly up to 28.7 µM. In short, it runs like this: as §1
The subject of a further assay is Dd2. The description is as above. As to conditions: P. falciparum in erythrocytes, SYBR Green DNA, 72 h; series mostly up to 28.7 µM. Summed up:
as §1

A further assay relates to P94_40. The description is as above. As to conditions: P. falciparum in erythrocytes, SYBR Green DNA, 72 h; series mostly up to 28.7 µM. Summed up:
as §1

Inconclusive results are not listed. Values without a mark were called inactive. The source made the active and inactive calls. Calls follow the shape of the dose curve; as a rule, active = well fitted curve in the direction sought with a large enough effect; inconclusive = small, poorly fitted or top-dose-only effect, or another doubt; inactive = no such curve, though single readings can be large; an effect the other way counts as inactive or inconclusive.

Sequence of ATP-dependent 6-phosphofructokinase (Trypanosoma brucei brucei) (O15648 whole entry, looked up): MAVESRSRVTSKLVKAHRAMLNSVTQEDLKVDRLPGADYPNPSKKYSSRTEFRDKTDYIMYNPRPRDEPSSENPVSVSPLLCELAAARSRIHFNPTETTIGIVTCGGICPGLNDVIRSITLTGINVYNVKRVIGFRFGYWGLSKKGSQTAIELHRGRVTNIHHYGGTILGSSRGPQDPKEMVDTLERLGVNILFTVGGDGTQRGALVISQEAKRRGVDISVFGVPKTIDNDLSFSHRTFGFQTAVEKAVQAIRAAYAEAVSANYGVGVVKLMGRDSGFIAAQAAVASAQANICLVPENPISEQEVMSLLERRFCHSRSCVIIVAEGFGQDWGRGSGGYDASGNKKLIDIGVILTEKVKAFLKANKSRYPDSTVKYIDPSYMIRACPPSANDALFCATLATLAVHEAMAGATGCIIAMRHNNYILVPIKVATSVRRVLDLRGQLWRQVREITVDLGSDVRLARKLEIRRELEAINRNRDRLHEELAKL

For `CCCCC/C(C=O)=C/c1ccccc1`, the Potency result (in [1]; with 3D7; in the assay on AA1029; in the assay on AS120; in the assay on ATS189; in the assay with C2A) was “inactive” throughout. Besides, the Potency result in the assay with CP185, in the assay with CP191, with CP192, with CP194, with CP211 and in the assay on CP217 was “inactive” each time. Besides, the Potency entry in the assay with CP237, in the assay on CP238, with CP247, in the assay with CP252, in the assay with CP286 and in the assay with Dd2 was “inactive” throughout. In addition, the Potency result in the assay on P94_40 is “inactive”. The activity, negative = inhibition is -0.781% in assay [2] (parasite line A) and -10.8% in [2] (parasite line B).
With `CNC1C(O)C(OC2C(N)CC(N)C(OC3OC(CN)=CCC3N)C2O)OCC1(C)O` (stereo not given), the Potency result (in [1]; in the assay with 3D7; with AA1029; in the assay with AS120; with ATS189; with C2A) was “inactive” in each case. Also, the Potency result with CP185, with CP191, in the assay on CP192, in the assay with CP194, in the assay on CP211 and in the assay on CP217 was “inactive” in each case. The Potency entry with CP237, in the assay on CP238, in the assay with CP247, in the assay with CP252, with CP286 and with Dd2 was “inactive” each time. Besides, in the assay with P94_40, the Potency entry was “inactive”. Besides, the activity, negative = inhibition is 16.7% in assay [2] (parasite line A) and -10.7% in [2] (parasite line B).
Turning to `Cc1cn([C@H]2CC(F)[C@@H](CO)O2)c(=O)[nH]c1=O` (stereo not given in full), the Potency result (in assay [1]; in the assay with 3D7; with AA1029; in the assay with AS120; with ATS189; with C2A) was “inactive” each time. In addition, the Potency entry in the assay on CP185, with CP191, in the assay with CP192, with CP194, in the assay with CP211 and with CP217 was “inactive” in each case. Further, the Potency result in the assay on CP237, in the assay with CP238, with CP247, in the assay on CP252, with CP286 and in the assay with Dd2 was “inactive” throughout. The Potency result in the assay with P94_40 was “inactive”. Further, the activity, negative = inhibition in assay [2] (parasite line A) is 6.21%; in [2] (parasite line B), 4.03%.
As for `CC12C=CC(=O)C=C1[C@@H](F)CC1C2C(O)CC2(C)C1CC[C@]2(O)C(=O)CO` (stereo not given in full), the Potency result (in [1]; in the assay with 3D7; in the assay on AA1029; in the assay on AS120; with ATS189; in the assay on C2A) was “inactive” each time. The Potency entry in the assay with CP185, in the assay with CP191, in the assay on CP192, in the assay with CP194, with CP211 and in the assay on CP217 was “inactive” in each case. Moreover, the Potency result with CP237, with CP238, with CP247, with CP252, in the assay with CP286 and in the assay on Dd2 was “inactive” each time. Further, the Potency result in the assay on P94_40 was “inactive”. In addition, the activity, negative = inhibition is 4.43% in assay [2] (parasite line A) and 5.63% in assay [2] (parasite line B).
Regarding `C[C@]12CC[C@@H]3c4ccc(O)cc4CC[C@H]3[C@@H]1C[C@H](O)C2O` (stereo not given in full), the Potency result (in assay [1]; in the assay on 3D7; in the assay on AA1029; with AS120; with ATS189; in the assay on C2A) was “inactive” throughout. For the same molecule, the Potency result in the assay with CP185, with CP191, in the assay on CP192, in the assay with CP194, with CP211 and in the assay on CP217 was “inactive” in each case. Besides, the Potency result with CP237, in the assay with CP238, in the assay with CP247, in the assay on CP252, in the assay with CP286 and in the assay with Dd2 was “inactive” each time. The Potency result in the assay on P94_40 is “inactive”. Also, the values for the activity, negative = inhibition in assay [2] (parasite line A) and in assay [2] (parasite line B) were 7.19% and 12.7%, respectively.
Turning to `CC[C@@H](C)C(N)C(=O)O` (stereo not given in full), the Potency entry (in [1]; in the assay on 3D7; in the assay with AA1029; in the assay with AS120; in the assay on ATS189; in the assay with C2A) was “inactive” throughout. The Potency result in the assay with CP185, with CP191, in the assay on CP192, with CP194, in the assay with CP211 and in the assay on CP217 was “inactive” throughout. For the same molecule, the Potency result in the assay with CP237, in the assay with CP238, in the assay on CP247, in the assay with CP252, in the assay with CP286 and in the assay with Dd2 was “inactive” throughout. In the assay with P94_40, the Potency entry is “inactive”. Moreover, the activity, negative = inhibition in [2] (parasite line A) was 6.94%; in [2] (parasite line B), 2.73%.
With `COC(c1ccccc1)(c1ccccc1)C(Oc1nc(C)cc(C)n1)C(=O)O` (stereo not given), the Potency result (in [1]; with 3D7; with AA1029; with AS120; in the assay with ATS189; in the assay on C2A) was “inactive” in each case. For the same molecule, the Potency entry in the assay with CP185, in the assay with CP191, with CP192, in the assay with CP194, in the assay with CP211 and in the assay on CP217 was “inactive” throughout. In addition, the Potency entry in the assay on CP237, in the assay on CP238, with CP247, with CP252, in the assay on CP286 and in the assay with Dd2 was “inactive” each time. In the assay on P94_40, the Potency entry is “inactive”. Further, the figures for the activity, negative = inhibition in assay [2] (parasite line A) and in [2] (parasite line B) were 2.94% and 8.39%, respectively.
`OCC1O[C@@H](O[C@@H]2C(CO)OC(O)C(O)C2O)C(O)C(O)C1O` (stereo not given in full): the Potency result (in assay [1]; in the assay with 3D7; in the assay on AA1029; in the assay on AS120; in the assay with ATS189; in the assay with C2A) was “inactive” throughout. Further, the Potency result in the assay with CP185, in the assay on CP191, with CP192, in the assay on CP194, in the assay with CP211 and with CP217 was “inactive” throughout. Besides, the Potency entry in the assay with CP237, in the assay on CP238, in the assay with CP247, in the assay with CP252, with CP286 and with Dd2 was “inactive” in each case. For the same molecule, the Potency entry in the assay with P94_40 was “inactive”. For the same molecule, the activity, negative = inhibition in [2] (parasite line A) is 8.35%; in assay [2] (parasite line B), 4.55%.
Take `CC(C)C[C@@H](NC(=O)[C@@H](Cc1ccccc1)NC(=O)c1cnccn1)B(O)O`: the Potency entry in assay [1] was “inactive”. Moreover, the Potency in [2] (parasite line A) was 0.0794 µM (active); in assay [2] (parasite line B), 0.0794 µM (active); in the assay on 3D7 it was 0.112 µM (active); in the assay with AA1029 it was 0.112 µM (active); in the assay with AS120 it was 0.1 µM (active); in the assay with ATS189, 0.112 µM (active). For the same molecule, the Potency was 0.112 µM (active) in the assay with C2A; 0.112 µM (active) with CP185; 0.1 µM (active) with CP191; 0.19 µM (active) with CP192; 0.426 µM (active) with CP194; 0.757 µM (active) with CP211. Besides, the Potency with CP217 was 0.112 µM (active); with CP237, 0.0891 µM (active); in the assay on CP238, 0.0891 µM (active); with CP247, 0.126 µM (active); in the assay with CP252, 0.0891 µM (active); in the assay with CP286, 0.0891 µM (active). For the same molecule, the Potency in the assay with Dd2 is 0.112 µM (active); in the assay with P94_40, 0.126 µM (active).
For the molecule `C[C@@H]1C(SC2Cn3cnc[n+]3C2)=C(C(=O)[O-])N2C(=O)[C@H]([C@@H](C)O)[C@@H]12` (stereo not given in full), the Potency entry (in assay [1]; in the assay on 3D7; in the assay with AA1029; with AS120; in the assay on ATS189; with C2A) was “inactive” in each case. Besides, the Potency entry in the assay with CP185, in the assay with CP191, with CP192, in the assay with CP194, in the assay on CP211 and with CP217 was “inactive” throughout. The Potency result in the assay with CP237, in the assay with CP238, in the assay with CP247, with CP252, in the assay with CP286 and in the assay on Dd2 was “inactive” throughout. In addition, in the assay with P94_40, the Potency result is “inactive”. Also, the activity, negative = inhibition in assay [2] (parasite line A) was 6.33%; in assay [2] (parasite line B), 11.1%.
